A short description of assay [1]: qHTS RealTime-Glo MT Cell Viability Assay in HepG2 cells - 8 hour (AID 1224873). Also: nearly all actives have a fitted effect of over 55% in size. The method, boiled down: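 HepG2 cells (600/well) mixed with RealTime-Glo MT reagent, settled 5 h at 37 C/5% CO2 before compound addition. Nonlytic NanoLuc luminescence from viable-cell prosubstrate reduction read repeatedly during 40 h treatment at 37 C.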
A short description of assay [2]: qHTS RealTime-Glo MT Cell Viability Assay in HEK293 cells - 40 hour (AID 1224874). Also: nearly all actives have a fitted effect of over 50% in size. Also: potency is read from the fitted curve at half-maximal effect. As to conditions: RealTime-Glo luminescence; max response: active compounds read low. An outline of the steps:
(§1)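 Kinetic, non-lysing viability readout. Seed HEK293 (600/well) with reagent, incubate 5 h at 37 C/5% CO2, pin 23 nL compound in DMSO, incubate at 37 C, read luminescence at 0, 8, 16, 24, 32, 40 h.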
On the technique in general: In qHTS, concentration-response curves come from the screen itself.

Assay [3] can be described thus: A CellTox Green Cytotoxicity Assay to monitor cytotoxicity in HEK293 cells - 24 hour (AID 1224875). Also: nearly all actives have a fitted effect of over 45% in size. Also: potency is read from the fitted curve at half-maximal effect. As to activity change: series mostly up to about 77 µM. The method, boiled down: (§2)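 Real-time, in one plate: 600 HEK293 cells/well with dead-cell DNA dye, pinned compound after 5 h, 37 C incubation over 40 h; viable cells give no appreciable fluorescence.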
Assay [4] can be described thus: A CellTox Green Cytotoxicity Assay to monitor cytotoxicity in HepG2 cells - 16 hour (AID 1224876). Also: nearly all actives have a fitted effect of over 45% in size. Also: potency is read from the fitted curve at half-maximal effect. The method, boiled down:
(§3)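 Cytotoxicity was tracked as dead-cell DNA fluorescence in HepG2 cells treated with test compounds at 37 C; each time-point value comes from one kinetic series spanning 0, 8, 16, 24, 32 and 40 h.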

The nature of assay [5]: A CellTox Green Cytotoxicity Assay to monitor cytotoxicity in HepG2 cells - 24 hour (AID 1224878). Also: nearly all actives have a fitted effect of over 45% in size. Also: potency is read from the fitted curve at half-maximal effect. The method, boiled down:
as §3

Assay [6] in a line: A CellTox Green Cytotoxicity Assay to monitor cytotoxicity in HepG2 cells - 40 hour (AID 1224879). Also: nearly all actives have a fitted effect of over 40% in size. Also: potency is read from the fitted curve at half-maximal effect. The method, boiled down:
as §3

Assay [7] can be described thus: qHTS RealTime-Glo MT Cell Viability Assay in HEK293 cells - 0 hour (AID 1224880). Also: nearly all actives have a fitted effect of over 45% in size. Also: potency is read from the fitted curve at half-maximal effect. As to activity change, negative = cytotoxicity: top concentration of the series differs between compounds. An outline of the steps:
as §1

Assay [8] in a line: A CellTox Green Cytotoxicity Assay to monitor cytotoxicity in HEK293 cells - 32 hour (AID 1224881). Also: nearly all actives have a fitted effect of over 40% in size. Also: potency is read from the fitted curve at half-maximal effect. The method, boiled down: as §2
A short description of assay [9]: qHTS RealTime-Glo MT Cell Viability Assay in HEK293 cells - 16 hour (AID 1224872). Also: nearly all actives have a fitted effect of over 50% in size. Also: potency is read from the fitted curve at half-maximal effect. As to activity change, negative = cytotoxicity: top concentration of the series differs between compounds. An outline of the steps:
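Cells + reagent dispensed (600 cells/well, HEK293) → 5 h at 37 C/5% CO2 → 23 nL compound in DMSO pinned → 40 h at 37 C → luminescence read at 0, 8, 16, 24, 32, 40 h.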

Assay [10] in a line: qHTS RealTime-Glo MT Cell Viability Assay in HepG2 cells - 32 hour (AID 1224877). Also: nearly all actives have a fitted effect of over 55% in size. Also: potency is read from the fitted curve at half-maximal effect. An outline of the steps:
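Real-time, nonlytic viability: 600 HepG2 cells/well mixed with NanoLuc enzyme plus prosubstrate; 5 h settle, compound (DMSO) added by pintool; luminescence monitored over 40 h at 37 C.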

Structures are written as SMILES. “And” between values parts separate entries of the source, which are not always exact repeats. Equal values may be shown once. Inconclusive results are not listed. A number with no mark means an inactive call. The source made the active and inactive calls. Calls follow the shape of the dose curve; as a rule, active = well fitted curve in the direction sought with a large enough effect in the repeat runs; inconclusive = weak or mixed curves; inactive = no such curve, though single readings can be large; an effect the other way counts as inactive or inconclusive.
% is scaled to controls: 0 for no effect and ±100 for the full control effect.

With `Cc1ccc(-n2[nH]c(C)c(N=Nc3cccc(-c4cccc(C(=O)O)c4)c3O)c2=O)cc1C`, the Potency result in assay [1], in assay [3], in assay [4], in [5], in [6] and in [7] was “inactive” in each case. Besides, the Potency result in assay [8] is “inactive”. Moreover, the Potency in [2] was 21.3 µM (active).
Regarding `CCCCCCOc1cc(C)c(O)c(C)c1C`, the Potency in assay [9] was 14 µM (active); in assay [2], 19.7 µM (active); in assay [3], 44.2 µM (active); in [5] it was 24.8 µM (active); in [6] it was 24.8 µM (active); in assay [8] it was 44.2 µM (active). For the same molecule, the Potency result in assay [7] was “inactive”.
For `Clc1ccc(C(Cn2ccnc2)OCc2ccsc2Cl)c(Cl)c1` (stereo not given), the Potency in assay [9] was 15.1 µM (active); in assay [2] it was 16.9 µM (active); in assay [5], 21.3 µM (active); in assay [6], 23.9 µM (active). For the same molecule, the Potency entry in [3] and in assay [7] was “inactive” in each case.
As to `C=CC(=O)OCCOCC(CC)(COCCOC(=O)C=C)COCCOC(=O)C=C`, the Potency was 18.1 µM (active) in [9], 14.4 µM (active) in assay [2], 28.7 µM (active) in assay [10] and 25.6 µM (active) in assay [6]. Further, the Potency entry in assay [4] and in [7] was “inactive” in each case.
Take `S=C(SSSSSSC(=S)N1CCCCC1)N1CCCCC1`: the Potency in assay [9] was 13.6 µM (active); in assay [2], 0.192 µM (active). The cytotoxicity increase in [4] was -6.85% [at 15.8 µM]. For the same molecule, the activity change, negative = cytotoxic in assay [10] is -24.5% [at 15.8 µM]. Also, the cytotoxicity in assay [5] is -0.0697% [at 15.8 µM]. Further, the activity change, negative = cytotoxicity in [7] is -11.8% [at 15.8 µM].
In the case of `Clc1ccccc1CN1CCc2sccc2C1`, the Potency entry in assay [1], in assay [3], in assay [4], in assay [10], in assay [5] and in assay [6] was “inactive” in each case. In addition, the Potency entry in assay [7] and in [8] was “inactive” throughout. For the same molecule, in [2], the max response is -22.8%.
Consider `O=C1Nc2ccc(Cl)cc2[C@@](C#CC2CC2)(C(F)(F)F)O1`, for which the Potency in [9] is 21.3 µM (active); in assay [2] it was 23.9 µM (active). Further, in [7], the Potency result is “inactive”.
In the case of `CNCC[C@H](Oc1cccc2ccccc12)c1cccs1`, the Potency is 23.9 µM (active) in assay [9], 23.9 µM (active) in [2], 21.3 µM (active) in assay [10] and 19 µM (active) in assay [6].
For `CNC(=O)c1cc(Oc2ccc(NC(=O)Nc3ccc(Cl)c(C(F)(F)F)c3)cc2)ccn1`, the Potency in assay [9] and in assay [2] was 3.01 µM (active) in each case. Also, the Potency entry in assay [3], in assay [4], in [5], in assay [7] and in assay [8] was “inactive” in each case.
Regarding `Cc1ccc(CCn2c3c(c4cc(Cl)ccc42)CN(C)CC3)cn1`, the Potency entry in [1], in assay [3], in assay [4], in [10] and in assay [8] was “inactive” throughout. For the same molecule, the values for the Potency in [2] and in [7] were 21.3 µM (active) and 16.9 µM (active), respectively.
Consider `CCN(CC)CCOc1ccc(C(O)(Cc2ccc(Cl)cc2)c2ccc(C)cc2)cc1` (stereo not given), for which the Potency in assay [9] was 21.3 µM (active); in assay [2], 10.7 µM (active); in assay [3], 23.9 µM (active); in assay [4], 23.9 µM (active); in [10] it was 19 µM (active); in assay [6] it was 15.1 µM (active). Also, the Potency in [8] was 23.9 µM (active). In addition, in assay [7], the Potency entry was “inactive”.
As for `CCN(CC)c1ccc(N)cc1`, the figures for the Potency in assay [9], in assay [2] and in assay [6] were 22.5 µM (active), 17.8 µM (active) and 50.3 µM (active), respectively. For the same molecule, the Potency result in assay [3] and in assay [7] was “inactive” throughout.
On to `Clc1ccc(C(c2ccccc2Cl)C(Cl)Cl)cc1` (stereo not given), for which the Potency entry in assay [1], in assay [3], in [4], in assay [10], in assay [5] and in assay [6] was “inactive” each time. Also, the Potency result in assay [7] and in assay [8] was “inactive” each time. Moreover, the max response in assay [2] is -26.4%.
With `COc1cc(C(C)C)c2c(c1)S(=O)(=O)N(COc1cc(=O)n3cccc(OCCN4CCCCC4)c3n1)C2=O`, the activity change, negative = cytotoxicity is 3.24% [at 15.8 µM] in assay [9] and -4.74% [at 15.8 µM] in assay [7]. The activity change in assay [3] was 0.172% [at 15.8 µM, active compounds read high]. In assay [10], the activity change, negative = cytotoxic is -2.94% [at 15.8 µM]. Further, in assay [8], the cytotoxicity increase was 5.59% [at 15.8 µM].
For `CN(C)CCCN1c2ccccc2Sc2ccc(C(F)(F)F)cc21`, the Potency is 19 µM (active) in assay [9]; 23.9 µM (active) in assay [2]; 23.9 µM (active) in [4]; 23.9 µM (active) in [5]; 23.9 µM (active) in [6]; 23.9 µM (active) in assay [8].
As for `CCOC(=O)N1CCC(=C2c3ccc(Cl)cc3CCc3cccnc32)CC1`, the Potency is 21.9 µM (active) and 8.49 µM (active) in [9]; 19.5 µM (active) and 16.9 µM (active) in assay [2]; 54.9 µM (active) in assay [6]. The Potency result in assay [3], in assay [4], in assay [7] and in assay [8] was “inactive” each time.
For the molecule `CC(C)(C)c1cc(/C=C2\SC(=N)NC2=O)cc(C(C)(C)C)c1O`, the Potency in [9] was 43.6 µM (active); in [2] it was 49 µM (active); in assay [4] it was 43.6 µM (active); in assay [5], 43.6 µM (active); in assay [6] it was 43.6 µM (active). For the same molecule, the Potency result in [7] was “inactive”.
Take `CN(C)c1ccc(N=NS(=O)(=O)O)cc1`: the Potency in assay [9] was 14.5 µM (active). Also, the max response in [2] was -17.2%. The Potency entry in assay [4], in assay [10], in assay [6], in assay [7] and in assay [8] was “inactive” in each case.
Turning to `CCC(C)(C)c1cc(O)c(C(C)(C)CC)cc1O`, the Potency in [9] is 21.9 µM (active); in [2], 34.7 µM (active); in [6], 49 µM (active). The Potency entry in assay [4] and in [7] was “inactive” in each case.
In the case of `Cc1cccc(C)c1NC(=O)CN1CCN(CCCC(c2ccc(F)cc2)c2ccc(F)cc2)CC1`, the Potency is 10.7 µM (active) in [9]; 10.7 µM (active) in assay [2]; 26.8 µM (active) in assay [4]; 23.9 µM (active) in assay [10]; 23.9 µM (active) in assay [6]; 19 µM (active) in assay [8]. In assay [7], the Potency entry was “inactive”.
For `CC(C)c1ccc(O)c(C(C)C)c1`, the Potency result in [9], in assay [10] and in [7] was “inactive” in each case. Further, in assay [2], the max response is -12.3%. The Potency in [3] is 21.9 µM (active); in [5] it was 27.5 µM (active); in assay [6], 27.5 µM (active); in [8] it was 21.9 µM (active).
Consider `C[n+]1c2cc(N)ccc2cc2ccc(N)cc21` (tested in a mixture with another compound), for which the Potency is 21.3 µM (active) in assay [9]; 4.77 µM (active) in [2]; 23.9 µM (active) in [3]; 23.9 µM (active) in assay [4]; 21.3 µM (active) in assay [5]; 21.3 µM (active) in assay [6]. Besides, in assay [8], the Potency is 23.9 µM (active). Besides, the Potency result in assay [7] is “inactive”.
Regarding `CCCCCCC(C)Nc1ccc(Nc2ccccc2)cc1` (stereo not given), the results for the Potency in [9] and in assay [2] were 19.5 µM (active) and 21.9 µM (active), respectively. In addition, the Potency result in assay [3], in assay [4], in [6] and in assay [8] was “inactive” in each case.
Regarding `CCOC(=O)C1=C(C)NC(C)=C(C(=O)OCC)C1c1ccccc1/C=C/C(=O)OC(C)(C)C`, the Potency result in assay [9], in [4], in assay [5], in assay [6] and in assay [8] was “inactive” each time. In assay [7], the Potency was 3.79 µM (active).
Regarding `C[C@H]1O[C@@H](O[C@H]2[C@@H](O)C[C@H](O[C@H]3[C@@H](O)C[C@H](O[C@H]4CC[C@@]5(C)[C@H](CC[C@@H]6[C@@H]5C[C@@H](O)[C@]5(C)[C@@H](C7=CC(=O)OC7)CC[C@]65O)C4)O[C@@H]3C)O[C@@H]2C)C[C@H](O)[C@@H]1O`, the Potency result in assay [1], in assay [3], in assay [4], in assay [10], in [5] and in [6] was “inactive” throughout. Also, the Potency result in assay [7] and in [8] was “inactive” in each case. In assay [2], the Potency was 61.7 nM (active) and 54.3 nM (active).

The record behind these values is PubChem BioAssay (Tox21).
